Experimental findings from PubChem BioAssay AID1376 (SRMLSC, 2008) are described below.

Structures are written as SMILES. Screen size: about 220,000 compounds; about 530 (0.24%) were called active. The sample holds actives, similar compounds and a random draw of the others, so the mix is not that of the screen. Rule as the data show it: active = inhibition above about 13%; inconclusive = no clear call, values can overlap the other calls; inactive = below that. Entries with a potency or affinity are not part of this list.

The inhibition is the relative decrease from the control value, in per cent.

The target of this test is Bifunctional protein GlmU (Mycobacterium tuberculosis (strain ATCC 25618 / H37Rv)) (UniProt P9WMN3). The test can be described thus: inhibition of mycobacterial GlmU enzyme – biochemical, glucosamine-1-phosphate acetyltransferase (AID 1376).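 Also: 0% = complete reaction with vehicle and 100% = reaction without substrate.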 To be noted: M. tuberculosis GlmU acetyltransferase enzyme assay; hits give high values;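 tested at 30 µM in the primary screen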.
Chain of Bifunctional protein GlmU (Mycobacterium tuberculosis (strain ATCC 25618 / H37Rv)) (P9WMN3 whole entry, looked up): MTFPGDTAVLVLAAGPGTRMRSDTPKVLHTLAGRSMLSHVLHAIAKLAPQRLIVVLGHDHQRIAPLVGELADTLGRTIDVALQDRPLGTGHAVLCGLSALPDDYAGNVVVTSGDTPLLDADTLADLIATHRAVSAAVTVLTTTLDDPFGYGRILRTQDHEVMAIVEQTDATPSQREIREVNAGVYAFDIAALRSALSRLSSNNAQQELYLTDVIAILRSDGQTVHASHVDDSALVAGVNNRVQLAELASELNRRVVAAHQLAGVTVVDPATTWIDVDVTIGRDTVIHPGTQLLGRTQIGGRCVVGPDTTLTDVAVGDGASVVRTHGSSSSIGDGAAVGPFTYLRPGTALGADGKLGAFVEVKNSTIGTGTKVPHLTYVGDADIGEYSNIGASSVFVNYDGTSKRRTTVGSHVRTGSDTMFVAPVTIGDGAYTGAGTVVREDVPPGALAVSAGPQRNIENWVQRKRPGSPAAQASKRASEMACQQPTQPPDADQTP
In the case of `CCc1nc(-c2ccccc2)c2ccccn12`, the inhibition is 0.63% (inactive).
To `O=C(/C=C/c1ccco1)Oc1cccc2cccnc12` belongs 14.7% (active).
To `O=C(O)CN1C(=O)/C(=C/c2ccc(SCc3ccccc3)o2)SC1=S` belongs 18.9% (inactive); to `CC(C)C/C=C1\CCc2c([nH]c3ccccc23)C1=O`, -1.01% (inactive); to `O=C(O)c1ccc(COc2ccccc2/C=C2/NC(=O)N(c3cccc(Cl)c3)C2=O)cc1`, -4.52% (inactive).
To `O=C(O)c1cc(-c2ccccc2)nc2nc(N3CCCCC3)sc12` belongs -4.63% (inactive); to `O=C(NNS(=O)(=O)c1ccc(Cl)cc1)c1sccc1-n1cccc1`, -3.47% (inactive); to `COc1ccc(/C=N/N(Cc2ccccc2)c2ccccc2)cc1O`, 6.68% (inactive).
Take `NC(=O)c1ccc(-n2nnnc2Oc2ccc(Br)cc2)cc1`: the inhibition is -0.77% (inactive).
In the case of `Cc1ccc(N2C(=O)CSCC2=O)cc1`, the inhibition was -0.48% (inactive).
To `O=C1c2cccc(Sc3ccccc3)c2C(=O)c2c(Sc3ccccc3)cccc21` belongs 14.2% (active); to `Cc1ccc(SC(C)c2nc(-c3cccnc3)no2)cc1` (configuration not stated), -3.18% (inactive); to `NC(=O)NNC(=S)Nc1cccc2ccccc12`, 4.54% (inactive).
The figure for `CCc1ccc(-n2c(SCC(=O)N3CCC(C(=O)O)CC3)nnc2-c2ccncc2)cc1` is 14.8% (active).
Take `Cc1ccccc1C(=O)N1CCN(c2ccc(NC(=O)c3ccc4c(c3)OCO4)cc2)CC1`: the inhibition was -4.66% (inactive).
The figure for `COc1ccc(-c2c(-c3ccc(OCC(=O)NN)cc3O)n[nH]c2C)cc1` is 4.13% (inactive); for `CC(NC(=O)c1ccco1)C1COc2ccccc2O1` (configuration not stated) it is 1.62% (inactive); for `CCS(=O)(=O)Nc1cccc(-c2nc3cccnc3s2)c1` it is 14.4% (active).
To `COc1ccccc1CCNC1CCC(C)CC1` (configuration not stated) belongs 1.25% (inactive); to `Cc1onc(-c2ccccc2)c1C(=O)N1CCc2ccccc21`, -2.16% (inactive); to `O=C(O)C(Cc1ccccc1)N1C(=O)/C(=C/C=C/c2ccco2)SC1=S` (configuration not stated), 26.9% (active).
Consider `O=S1(=O)CCC(N=Cc2cc(Br)ccc2O)C1` (configuration not stated), for which the inhibition was -0.36% (inactive).
Take `C/C(=N\NC(=O)NC1CCCCC1)C1CCCCC1`: the inhibition is 5.48% (inactive).
The figure for `Cc1oc(C(C)(C)C)cc1C(=O)N1CCN(C(c2ccccc2)c2ccccc2)CC1` is -0.86% (inactive); for `CCOC(=O)C1CCN(c2nc(N)c3c(N)nc(SCC(=O)O)cc3c2C#N)CC1` it is 14.2% (active).
Regarding `COc1ccc(C2CC(c3ccc(OC)cc3)n3nc(N)nc3N2)cc1` (configuration not stated), the inhibition is 1.16% (inactive).
To `NS(=O)(=O)c1ccc(NC(=O)CSc2nnc(COc3ccccc3Cl)n2C2CC2)cc1` belongs 13.3% (active); to `O=C(CCCOc1ccc(Cl)cc1Cl)NCc1ccncc1`, 2.06% (inactive).
As to `Cc1ccc2nc(-c3ccc(NC(=O)CSCC(=O)O)cc3)sc2c1`, the inhibition was 4.5% (inactive).
As for `Nc1cc2nc3ccccc3nc2cc1N`, the inhibition is 1.38% (inactive).
Take `Cc1cc(C(F)F)n2ncc(C(=O)NCc3ccc(F)cc3)c2n1`: the inhibition is 3.5% (inactive).
In the case of `CCN(CC)c1ccc(/C=N/N2CCN(Cc3cccc4ccccc34)CC2)c(O)c1`, the inhibition was -0.67% (inactive).
With `CC1(C)CC(=O)C2=C(C1)NC(=O)C21C(C(=O)OC(C)(C)C)=C(N)Oc2ccc(Br)cc21` (configuration not stated), the inhibition is 4.2% (inactive).
The figure for `COCCCNC(=O)c1cc(C)nc2ccc(F)cc12` is 1.65% (inactive); for `Cc1cc(Cl)ccc1OCC(=O)OCC(=O)Nc1ccc(F)c([N+](=O)[O-])c1` it is 4.62% (inactive); for `Cc1ccc(S(=O)(=O)Nn2c(O)c(C=C3N=c4ccccc4=N3)sc2=S)cc1` it is 0.22% (inactive).
The figure for `Cc1cccc(-n2c(-c3ccco3)nc3ccccc3c2=O)n1` is -2% (inactive); for `Cc1nn(C(=O)Cn2ccc([N+](=O)[O-])n2)c(C)c1Br` it is 17.6% (active).
The figure for `c1cncc(-c2nnc3n2CCC3)c1` is -0.26% (inactive); for `C/C=C(/C)C(=O)Nc1cccc(C2=NOC3(C2)C[C@@H](C(N)=O)N(C(=O)CC(c2ccccc2)c2ccccc2)C3)c1` (some centres not stated) it is 2.91% (inactive); for `CCc1c(C)sc(NC(=O)OC)c1C(=O)N1CCOCC1` it is 2.3% (inactive).
Take `CCC(=O)N1CCC2(CC1)Oc1ccc(Cl)cc1C(=O)C21CC(c2ccccc2)=NO1` (configuration not stated): the inhibition is 3.83% (inactive).
To `CC(=O)c1cccc(NC(=O)C2CCCN(S(=O)(=O)c3cccc4cccnc34)C2)c1` (configuration not stated) belongs 13.1% (active).
The figure for `CC(C)C(OC(=O)c1ccco1)C(=O)NC1CCCCC1` (configuration not stated) is 1.45% (inactive); for `O=C1NN(c2ccccc2)C(=O)/C1=C\c1ccc(-c2cc([N+](=O)[O-])ccc2O)o1` it is 9.4% (inactive).
To `O=C(NC12CC3CC(CC(C3)C1)C2)c1ccccc1` belongs -3.83% (inactive); to `Cc1ccc(S(=O)(=O)N2CCCOC2CNC(=O)C(=O)NC2CCCCC2)cc1` (configuration not stated), -5.78% (inactive); to `Cc1cc2ccccc2c(=O)n1CC(=O)NCC(=O)N1CCN(c2ccccc2F)CC1`, -1.95% (inactive).
Take `COc1cc(C(Nc2ccc(S(=O)(=O)NCC3CCCO3)cc2)C(=O)NC(C)(C)C)cc(OC)c1OC` (configuration not stated): the inhibition was 13.6% (active).
To `COc1cccc(N=Nc2c(=O)[nH]n3c(=O)c4c([nH]c23)CCC4)c1` belongs 5.17% (inactive).
As to `O=c1c(C(c2c(O)nc3n(c2=O)CCS3)c2cccc3ccccc23)c(O)nc2n1CCS2`, the inhibition was 15.3% (active).
To `Oc1ccccc1/C=N/NC1=NCCCCC1` belongs -2.12% (inactive).
To `Cc1ccc(C)c(Cn2nnc3c(=O)[nH]c(C(=O)NCC4CCCO4)nc32)c1` (configuration not stated) belongs 0.99% (inactive).
As for `CC1CCN(CCc2nc3cc(NC(=O)Nc4ccccc4)ccc3n2C)CC1`, the inhibition is -2.61% (inactive).
As for `COC(=O)c1ccccc1CCC(C)=O`, the inhibition is -1.25% (inactive).
To `CCOC(=O)C1C(=O)NC(SCC(N)=O)=C(C#N)C1c1ccccc1OCC` (configuration not stated) belongs 5.97% (inactive); to `NS(=O)(=O)c1ccc(NC(=O)CSc2nc3ccccc3[nH]2)cc1`, 13.4% (active); to `COc1ccc(OCc2ccc(C(=O)O)cc2)cc1`, -5.61% (inactive).
With `Cc1ccc(S(=O)(=O)N(C)C)cc1NC(=S)NC(=O)C12CC3CC(CC(C3)C1)C2`, the inhibition was -3.56% (inactive).
The figure for `N#Cc1c(Nc2ccc(Cl)cc2)s[nH]c1=O` is 4.63% (inactive).
Take `O=C(CS(=O)(=O)Cc1ccccc1)Nc1ccccc1Cl`: the inhibition was -1.63% (inactive).
To `CCOC(=O)c1[nH]c2ccccc2c1NC(=O)c1ccc2c(c1)OCO2` belongs -1.52% (inactive); to `CN(NC(=O)Nc1ccccc1)c1cnn(C)c(=O)c1Cl`, 4.46% (inactive).
To `O=C1/C(=C/C=C/c2ccco2)SC(=S)N1c1ccc(O)cc1` belongs 7.16% (inactive); to `CCOC(=O)c1[nH]c2cc(OC)c(OC)cc2c1NC(=O)c1ccc2c(c1)OCO2`, 17.8% (active); to `COc1ccc(/C=C/C(=O)OCC(=O)NC(=O)NC(C)(C)C)cc1`, 1.36% (inactive).
With `CC(C)Oc1ccc(C(=O)N2CCCC2C(=O)O)cc1` (configuration not stated), the inhibition was 1.48% (inactive).
To `Cc1ccc(C2=N/C(=C\N(C)C)C(=O)O2)cc1` belongs 1.44% (inactive); to `CC(=O)Nc1ccc2ccccc2c1`, 1.2% (inactive).
On to `COC(=O)c1cc(Cl)nc2ccccc12`, for which the inhibition is 5.71% (inactive).
On to `O=C1Cn2c(nc3ccccc32)N1c1cccc(C(F)(F)F)c1`, for which the inhibition was 0.84% (inactive).
The figure for `CC1(C)CC(=O)C(C=Nc2ccc(Cl)cn2)=C(O)C1` is 13.9% (active); for `CCn1c(Cc2ccccc2)nnc1SCc1cccc(C(=O)O)c1` it is 1.34% (inactive); for `COc1cc(/C=C(\C#N)c2nc3ccccc3s2)cc([N+](=O)[O-])c1O` it is 6.33% (inactive).
For the molecule `Cc1cc(NC(=O)CCCn2nc([N+](=O)[O-])cc2C)no1`, the inhibition is 0.02% (inactive).
The figure for `CC(=O)c1cccc(NC(=O)C2CCCC2)c1` is 1.98% (inactive); for `N/N=C1\CCCc2c1[nH]c1ccc([N+](=O)[O-])cc21` it is 0.8% (inactive).
The figure for `O=C1C2C3C=CC(C3)C2C(=O)N1CCCCCCN1C(=O)C2C3C=CC(C3)C2C1=O` (configuration not stated) is -4.36% (inactive); for `COc1ccc(-n2c3c(cc(C(=O)N4CCC(C)CC4)c2=O)C(=O)CC(C)(C)C3)cc1` it is 0.29% (inactive); for `COC(=O)/C=C/c1ccc(-n2cncn2)cc1` it is 0.5% (inactive).
On to `CC(C)S(=O)(=O)C/C(N)=N/OS(=O)(=O)c1ccc(Cl)cc1`, for which the inhibition is 0.64% (inactive).
The figure for `O=C(O)c1cccc(N/N=C/c2ccc(-c3ccccc3)cc2)c1` is -0.74% (inactive); for `O=c1[nH]c(=S)[nH]c(O)c1C(c1ccccn1)c1c(O)[nH]c(=S)[nH]c1=O` it is 9.35% (inactive); for `COc1ccc(OCc2nnc(SCC(=O)NNC(=O)c3ccc(C)cc3)n2C)cc1` it is 0.34% (inactive).
To `Cc1coc(NC(=O)CSc2nc(-c3ccncc3)cc(C(F)(F)F)c2C#N)n1` belongs -2.15% (inactive); to `C=CCn1c(C(CC(C)C)CC(C)O)n[nH]c1=S` (configuration not stated), -0.56% (inactive).
To `O=C(N/N=C/C=C/c1ccco1)/C(=C/c1ccccc1)NC(=O)c1ccccc1` belongs 3.94% (inactive); to `Cc1ccc(Sc2ccc(/C=C3/C(=O)NN(c4ccccc4)C3=O)o2)cc1`, 4.6% (inactive); to `CCC(=O)NC1=C(Cl)C(=O)C(NC(=O)CC)=C(Cl)C1=O`, 15.5% (active).
In the case of `CC1(C)CC(=O)C2=C(C1)NC(=O)CC2c1ccc(N(CCC#N)CCC#N)cc1` (configuration not stated), the inhibition was -4.28% (inactive).
In the case of `COC(=O)CCN(C(=O)c1cc([N+](=O)[O-])cc([N+](=O)[O-])c1)c1ccccn1`, the inhibition was 9.11% (inactive).
The figure for `COc1cc2c(cc1OC)C(SC)=NC(C)(C)C2` is 8.72% (inactive).
